Laboratory results as given in the supplement of paper PMC9334596.
Values joined by “and” are separate entries in the source; they are usually repeats but may differ in a detail not shown here. Equal values may be shown once. Over roughly 5,300 compounds, “PER2::LUC luminescence relative to vehicle control” has its median near 0.96; the highest 2% begin near 1.3. The list comes from a sample in which the highest values are over-represented; it also holds similar structures and randomly drawn compounds.

Test system: mPer2Luc MEF
Assay: PER2::LUC luminescence relative to vehicle control (fold of vehicle); higher = higher PER2::LUC reporter signal
Conditions: 10 µM
How it was run: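 The reported values are PER2::LUC luminescence as fold of vehicle control in mouse embryonic fibroblasts carrying the mPer2Luc reporter. Cells were seeded at ~3000 per well in 384-well plates in DMEM with 10% FBS at 37 °C and 5% CO2, and compounds were added at 10 μM 48 h later. ONE-Glo luminescence was read 24 h and 30 h after treatment.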

Compound	PER2::LUC luminescence (time after treatment 24 h)	PER2::LUC luminescence (time after treatment 30 h)
O=Cc1ccc2cccc(O)c2n1	1.1	0.962
COc1cc(-c2oc3cc(O)ccc3c(=O)c2O)ccc1O	1.13	1.2
CNc1ncnc2c1ncn2[C@H]1C[C@H](O)[C@@H](CO)O1	1.04	0.963
O=C1C[C@@H](c2ccc(O)c(O)c2)Oc2cc(O)cc(O)c21	0.983	1.05
CN1c2ccccc2C(=O)N2CCc3c([nH]c4ccccc34)C21 (stereo in doubt)	0.589	0.628
COc1cc(OC)c2c(=O)cc(-c3ccccc3)oc2c1	1.01	1.12
C=C[C@@](C)(O)CC[C@H]1C(=C)CC[C@H]2C(C)(C)CCC[C@]12C	0.946	0.911
O=c1ccc2cc(O)c(O)cc2o1	0.867	0.732
CCCCCCCCCCCCCCCCCC(=O)OC(CC(=O)O)C[N+](C)(C)C (racemic)	0.909	0.786
Nc1nc(NC2CC2)c2ncn([C@H]3C=C[C@@H](CO)C3)c2n1	1.23 and 1.48	1.32 and 1.75
O=C(OCc1ccccc1)c1ccccc1	1.05	1.03
CCN(CC)CCNC(=O)c1cc(S(C)(=O)=O)ccc1OC	0.984	0.88
Cc1cccc(C#Cc2ccccc2)n1	1.56 and 1.59 and 1.5	1.16 and 1.75 and 1.47
COc1cccc(NCC(O)Cn2c3ccc(Br)cc3c3cc(Br)ccc32)c1 (stereo in doubt)	0.88	0.955
N[C@](CCCCB(O)O)(CCN1CCCCC1)C(=O)O	1.07	1.08
COc1ccc(C(=O)c2ccc(C)cc2)c(O)c1	1.02 and 1.29	1.55 and 1.57
COc1ccc(C(OCCN2CCC[C@H](C(=O)O)C2)(c2ccc(OC)cc2)c2ccc(OC)cc2)cc1	0.855	1.04
C[C@H](CCC(=O)NCCC[N+](C)(C)CCCS(=O)(=O)[O-])[C@H]1CC[C@H]2[C@@H]3[C@H](O)C[C@@H]4C[C@H](O)CC[C@]4(C)[C@H]3C[C@H](O)[C@]12C	1.06	0.883
CC(=O)Oc1ccc(O)cc1	0.907	1.01
COc1ccc(-c2cc(=O)c3c(OC)c(OC)c(OC)c(OC)c3o2)cc1	0.944	1.03
CCN(CC)CCOC(=O)c1ccc(N)cc1	1.07 and 0.897	1.58 and 0.928

Compound	PER2::LUC luminescence (time after treatment 24 h)	PER2::LUC luminescence (time after treatment 30 h)
O=[N+]([O-])c1cc(C(F)(F)F)cc([N+](=O)[O-])c1NNC(=S)Nc1ccc(F)cc1	0.67	0.671
NCC(O)COc1cccc2ccccc12 (configuration not stated)	0.637	0.588
Cc1ccc(O)cc1Nc1ccnc(Nc2cccc(C(N)=O)c2)n1	1.05	1.02
CCCC1(C)C(C#N)(C#N)C1(C#N)C#N	1.15	1.04
CC(C)c1ccc2oc3nc(N)c(C(=O)O)cc3c(=O)c2c1	1.07	1.49
NCCCC[C@H](NC(=O)[C@@H]1CCCN1C(=O)[C@@H]1CSSC[C@H](N)C(=O)N[C@@H](Cc2ccccc2)C(=O)N[C@@H](Cc2ccccc2)C(=O)N[C@@H](CCC(N)=O)C(=O)N[C@@H](CC(N)=O)C(=O)N1)C(=O)NCC(N)=O	1.08	1.13
CCCCCCOc1ccccc1C(N)=O	1.33	1.53
CC1=C(/C=C/C(C)=C/C=C/C(C)=C/C(=O)Nc2ccc(O)cc2)C(C)(C)CCC1	0.452 and 1.09	0.603 and 1.06
COc1cc2ncnc(N(C)c3cccc(Br)c3)c2cc1OC	0.83	0.741
Nc1ccc(/N=N/c2ccccc2)c(N)n1	1.76	1.7
CC(=Cc1ccc(C(=O)O)cc1)c1ccc2c(c1)C(C)(C)CCC2(C)C	1.66	1.52
C[C@H]1CCN(C(=O)CC#N)C[C@H]1N(C)c1ncnc2[nH]ccc12	1	1.02
CCCCN(CCCC)CCCOC(=O)c1ccc(N)cc1	0.966	0.832
COc1c(O)cc(O)c2c(=O)cc(-c3ccccc3)oc12	1.03	1.02
O=C(O)c1cc(N(Cc2ccccc2O)Cc2cc(O)ccc2O)ccc1O	1.05	1.03
CC(C)(O)c1ccccc1Cc1ccccc1	0.709	1.18
COc1cc(N(C)CCN(C)C)c(N)cc1Nc1nccc(-c2cn(C)c3ccccc23)n1	0.57	0.54
COc1ccc(-c2coc3c(OC)c(OC)cc(O)c3c2=O)cc1	1.01	1.13
O=c1[nH]c2ccccc2c2ccccc12	1.19	0.972
O=c1ncc(F)c[nH]1	0.979	0.911
Clc1ccc(COC(Cn2ccnc2)c2ccc(Cl)cc2Cl)c(Cl)c1 (configuration not stated)	1.04 and 0.591	1.29 and 1.01

Compound	PER2::LUC luminescence (time after treatment 24 h)	PER2::LUC luminescence (time after treatment 30 h)
C/C1=C/CCC(C)(O)/C=C\C(C(C)C)C(OC(=O)c2ccc(O)cc2)C1 (configuration not stated)	1.06	1.07
CC1(C)CC2C1CC[C@]1(CBr)CCC3C(CC(=O)O)C(=O)O[C@@]32C1 (some centres not stated)	1.04	0.929
CC1(C)O[C@@H]2C[C@H]3[C@@H]4C[C@H](F)C5=CC(=O)C=C[C@]5(C)[C@@]4(F)[C@@H](O)C[C@]3(C)[C@]2(C(=O)CO)O1	0.902	1.15
CC1(C)CC(NC(=O)C(=O)Nc2ccc(Br)cc2)CC(C)(C)N1	0.875	0.928
CCCCOC(=O)c1ccc(O)cc1	1.63 and 1.43	1.61 and 1.57
CC1=C(/C=C/C(C)=C/C=C/C(C)=C/C=C/C=C(C)/C=C/C=C(C)/C=C/C(=O)[C@]2(C)C[C@@H](O)CC2(C)C)C(C)(C)C[C@H](O)C1	0.964	0.922
O=C1N=c2ccccc2=C1c1c(O)[nH]c2ccccc12	0.942	0.677
COc1ccc(-c2ccc3cc(C(=O)O)ccc3c2)cc1C12CC3CC(CC(C3)C1)C2	1.49	1.86
O=C(CCCCCCCCCCCCC1CCCC1)Nc1ccc(S(=O)(=O)c2ccc(NC(=O)CCCCCCCCCCCCC3CCCC3)cc2)cc1	1.06	1.02
CC(=O)Nc1ccccc1	0.881	1.21
CC(=O)Nc1ccc(NC(=S)NC(=O)c2ccc(C(C)(C)C)cc2)cc1	0.812	0.973
C=CC1=C(C)C2=CC3=NC(=C(CC(=O)O)C4=NC(=C(C)C4=C(O)O)C=c4[nH]c(c(C)c4CC)=CC1=N2)C(CCC(=O)O)C3C (configuration not stated)	0.911	0.984
O=[N+]([O-])c1cn(CCN2CCOCC2)cn1	0.977	0.974
OCc1cc2c(cn1)[nH]c1ccccc12	0.851	0.873
COc1cc(C(=O)O)cc(OC)c1O	1.06	1.08
OC[C@H]1O[C@@H](n2cnc3c(Nc4ccccc4)ncnc32)[C@H](O)[C@@H]1O	1.41	1.13
O=C(Nc1ncc([N+](=O)[O-])s1)c1ccccc1O	1.45	1.73
COc1ccc2cc(CCC(C)=O)ccc2c1	1.75	1.7
CCO/N=C1\c2ccccc2-c2nc(C#N)c(C#N)nc21	0.664	0.619
O=c1cc(-c2ccc(O)c(O)c2)oc2cc(O)cc(O)c12	1.01	1.1
COc1ccc2[nH]c([S+]([O-])Cc3ncc(C)c(OC)c3C)nc2n1 (configuration not stated)	0.776	1.01

Compound	PER2::LUC luminescence (time after treatment 24 h)	PER2::LUC luminescence (time after treatment 30 h)
COc1ccc2c(c1)C[C@H](C(=O)Nc1ccc(-c3cn[nH]c3)cc1OCCN(C)C)CO2	0.472	0.452
CCCN(CCc1cccs1)C1CCc2c(O)cccc2C1 (racemic)	0.965	0.906
CCNCCNC(=O)c1c(C)[nH]c(/C=C2\C(=O)Nc3ccc(F)cc32)c1C	0.42	0.619
COc1ccc(-c2cc(=O)c3ccc(O)cc3o2)cc1	1.19	1.23
COc1cc(C(=O)O[C@H]2C[C@@H]3CC[C@]2(C)C3(C)C)ccc1O	1.15	1.19
OCc1ccc(-c2ccc(-c3ccc(CO)s3)o2)s1	1.48	1.62
COc1ccc2oc(-c3ccccc3OC)cc(=O)c2c1	1.38	1.61
Clc1ccc(Cn2c(CN3CCCC3)nc3ccccc32)cc1	1.06 and 0.848	0.924 and 0.834
COc1ccc2cc1Oc1ccc(cc1)C[C@H]1c3cc(c(OC)cc3CCN1C)Oc1c(OC)c(OC)c(OC)c3c1[C@H](C2)N(C)CC3	0.81	0.85
COc1cc(NC(=O)c2ccc(-c3ccc(Cl)cc3)o2)cc(OC)c1	0.947	1.04
O=C1NC(=O)/C(=C\c2ccc3nccnc3c2)S1	1.2	1.23
CCC[C@@H]1C[C@@H](C(=O)N[C@@H]([C@H]2O[C@H](SC)[C@H](O)[C@@H](O)[C@H]2O)[C@@H](C)O)N(C)C1	0.932 and 0.965	0.909 and 0.803
COc1ccc(-c2coc3cc(O)ccc3c2=O)cc1	1.77	1.97
COc1ccc2cc([C@@H](C)C(=O)O)ccc2c1	1	1.05
NCC(O)CC(=O)O (configuration not stated)	1.23 and 1.06	1.56 and 0.991
NS(=O)(=O)c1ccc(C(=O)O)cc1	0.746	1.06
Cc1nnc(-c2sc(NC(=O)[C@H](C(C)C)n3c(=O)[nH]c4ccccc4c3=O)nc2C)o1	1.04	0.956
COc1ccc2c(c1)OC/C(=C\c1ccc(OC)c(O)c1)C2=O	0.879	0.794
